# From PubChem BioAssay (EPA / NIEHS)
# Records with an inconclusive call do not appear. Calls of active or inactive are those of the source. Rule for the calls, unless noted: active = hit-call score of the fitted dose curve at least 0.9, where 1 is the maximum; inactive = score below 0.9.
# Key:
# [1] = target: Retinoic acid receptor RXR-alpha (Homo sapiens) (UniProt P19793); experiment: TOX21_TR_RXR_BLA_Agonist_Followup_ratio: Tox21 Thyroid Hormone Receptor beta Retinoid X Receptor alpha (RXRa) Agonism Beta-lactamase (BLA) Follow-Up Assay, Ratio (AID 2283968; active = hit-call score of the fitted dose curve at least 0.9, where 1 is the maximum)
# Text: GeneBLAzer RXRa-UAS-bla HEK293T assay (RXRa-bla) (ThermoFisherScientific Catalog No. K1697) was run in qHTS 1536 well format as a secondary assay for specificity of response in the TOX21_TR_GH3_LUC_Agonist assay.TOX21_TR_RXR_BLA_Agonist_Followup_ratio is an assay readout measuring reporter gene via receptor activity and designed using inducible reporter (beta lactamase induction) detected with GAL4 b-lactamase reporter gene. The signal is derived from the ratio of cleaved (ch2) to uncleaved (ch1) reporter gene substrate used as the measure of target activity.Data from the assay component TOX21_TR_RXR_BLA_Agonist_Followup_ratio was analyzed into 1 assay endpoint. This assay endpoint, TOX21_TR_RXR_BLA_Agonist_Followup_ratio, was analyzed in the positive analysis fitting direction relative to DMSO as the negative control and baseline of activity. […] Furthermore, this assay endpoint can be referred to as a primary readout, because this assay has produced multiple assay endpoints and this ratio serves a reporter gene function to understand target activity. […]
# After5-h incubation at 37C/5% CO2 for cell attachment, 23 nL of follow-up compounds dissolved in DMSO, 11 concentrations in triplicate, and the positive control (9-cis retinoic acid) were transferred to the assay plates using a Pintool station. […] Data were expressed as the ratio of 460:530 nm.
# [2] = TOX21_TR_RXR_BLA_Agonist_Followup_viability: Viability Assessment in the Tox21 Thyroid Hormone Receptor beta Retinoid X Receptor alpha (RXRa) Agonism Beta-lactamase (BLA) Follow-Up Assay (AID 2283970; active = hit-call score of the fitted dose curve at least 0.9, where 1 is the maximum)
# Outline: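 CellTiter-Glo ATP quantitation as viability read-out in RXRa-bla HEK293T cells (2,500/well, charcoal-stripped 2% FBS medium), 16h compound incubation at 37C. Loss of signal versus DMSO taken as cytotoxicity, analyzed by bidirectional curve fitting.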
# [3] = CCTE_Shafer_MEA_acute_spike_number: CCTE's Neural Acute Assay for Total Number of Spikes, Shafer Lab (AID 2284008);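 note: curve fitted for decrease in spike count so AC50 reflects inhibitors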
# Outline: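 Read-out is the total spike count over 40 min, expressed as percent change from each well's own pre-treatment baseline and fitted in the loss direction against DMSO. Rat cortical neurons were exposed at 0.03-40 uM on DIV 13 or 15.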
# [4] = CCTE_Shafer_MEA_acute_firing_rate_mean: CCTE's Neural Acute Assay for Mean Firing Rate, Shafer Lab (AID 2284009);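 note: analyzed for loss of signal so actives lower firing rate relative to DMSO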
# Outline: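 Spontaneous spiking of primary rat cortical networks, DIV 13/15, 37 C. Compound 0.03-40 uM, n ≥3 wells; 40 min baseline vs 40 min treated. Endpoint fitted in loss-of-signal direction against DMSO.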
# [5] = CCTE_Shafer_MEA_acute_burst_number: CCTE's Neural Acute Assay for Single-Electrode Bursts, Shafer Lab (AID 2284013)
# Outline: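 Burst totals were derived with adaptive spike detection (8x rms threshold) on filtered signals from rat cortical cultures; change relative to pre-treatment baseline after 40-min compound exposure (0.03-40 uM) was fitted in the negative direction against DMSO.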
# Chain of Retinoic acid receptor RXR-alpha (Homo sapiens) (P19793 whole entry, looked up, the tested form may be a part): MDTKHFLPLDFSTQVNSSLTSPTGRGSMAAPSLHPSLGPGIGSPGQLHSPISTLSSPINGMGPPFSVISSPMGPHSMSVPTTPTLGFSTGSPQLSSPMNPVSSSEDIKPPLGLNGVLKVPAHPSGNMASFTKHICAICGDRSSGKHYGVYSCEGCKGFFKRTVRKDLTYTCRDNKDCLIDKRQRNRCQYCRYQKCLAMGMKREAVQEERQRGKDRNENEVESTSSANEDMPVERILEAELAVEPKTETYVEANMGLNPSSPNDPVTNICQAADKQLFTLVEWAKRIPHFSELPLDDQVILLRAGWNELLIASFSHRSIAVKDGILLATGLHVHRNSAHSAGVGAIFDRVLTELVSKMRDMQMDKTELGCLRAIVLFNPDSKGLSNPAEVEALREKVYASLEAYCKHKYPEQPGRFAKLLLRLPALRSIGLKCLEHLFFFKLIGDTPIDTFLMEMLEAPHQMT
smiles,measurement,setting,value
O=C(c1ccccc1)c1ccc(O)cc1O,outcome,[1],inactive
same,outcome,[2],inactive
C[C@]12CC[C@H]3C(=CCc4cc(O)ccc43)[C@@H]1CCC2=O,outcome,[2],inactive
CCN=C1C=CC(=C(c2ccc(N(CC)CC)cc2)c2ccc(N(CC)CC)cc2)c2ccccc21,AC50,[3],559 nM (active)
same,AC50,[4],559 nM (active)
same,AC50,[5],545 nM (active)
